Compound activity (PubChem)
Rows were chosen to be rich in hits. Some 0.97% of all compounds tested hit in one or more screens of this group.
A1 inh – caspase 3/7 activation in MEF A1-2A-BIM cells, primary screen, A1 inhibitor project, cell-based, luminescence, HTS; caspase activation, % (concentration not given with the values); Caspase-Glo 3/7 luminescence, 3 h; percent of clofoctol response, vehicle zero; AID 2462, 2010; hit rate 0.066% among 330,000;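 active = over half of replicate activation scores above 10%, or exactly half above 10 with the replicate mean above 10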
B2AR ag – beta2AR agonists driving receptor internalization, primary screen, cell-based, FAP fluorogen, flow cytometry | Beta-2 adrenergic receptor (Homo sapiens), P07550 | AID 504454, 2011 | Am2.2-beta2AR cells | hit rate 0.43% among 340,000 | response, % (test concentration not listed);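 active = response above a set limit, near 3 SD of response in nonfluorescent compounds, cut at about 42% in these data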
Target sequence (P07550 whole entry, looked up): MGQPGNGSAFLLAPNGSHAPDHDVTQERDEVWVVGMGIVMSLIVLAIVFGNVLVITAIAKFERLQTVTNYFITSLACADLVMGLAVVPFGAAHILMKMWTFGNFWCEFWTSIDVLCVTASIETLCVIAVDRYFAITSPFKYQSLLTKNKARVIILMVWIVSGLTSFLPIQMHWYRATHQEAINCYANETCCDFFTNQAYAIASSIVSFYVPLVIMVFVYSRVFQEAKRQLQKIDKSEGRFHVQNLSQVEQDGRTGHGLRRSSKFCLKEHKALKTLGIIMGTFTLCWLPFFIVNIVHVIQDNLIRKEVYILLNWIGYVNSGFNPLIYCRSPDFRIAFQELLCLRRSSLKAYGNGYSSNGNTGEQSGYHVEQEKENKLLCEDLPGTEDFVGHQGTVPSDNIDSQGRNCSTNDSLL
NTR1 agonist – agonists of human NTR1, primary screen, imaging, U2OS cells, beta-arrestin-GFP, high content. AID 493036, 2011. hit rate 0.17% among 330,000. activation, % at 20 µM. Neurotensin receptor type 1 (Homo sapiens), P30989. NTR1-U2OS beta-arrestin-GFP spot imaging, agonist mode;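 active = activation at or above 40% of the spot to cytoplasm intensity ratio, with at least 20 cells analyzed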
TLR4 MyD88 comp – inhibitors of TLR4-MyD88 association in cells, primary screen, cell-based, HeLa CL3-4, BLA complementation, FRET ratio; Toll-like receptor 4 (Homo sapiens) + Myeloid differentiation primary response protein …; HeLa CL3-4 TLR4/MyD88 BLA complementation; inhibition, % at 8.4 µM; hit rate 0.18% among 200,000; AID 861, 2007; in the data active = inhibition above about 25%
TLR9-MyD88 inh – inhibitors of TLR9-MyD88 association in cells, primary screen, cell-based, CHO, BLA complementation, fluorescence; CCF4 FRET ratio; Toll-like receptor 9 (Homo sapiens) + Myeloid differentiation primary response protein …; inhibition, % at 4.98 µM; hit rate 0.21% among 340,000; AID 504734, 2011;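 active = inhibition above the mean over all tested compounds plus 3 SD, cut at about 21% in these data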
NOD2 RIPK2 PPI – NOD2-RIPK2 binding disruptors in cells, primary screen, fluorescence, CHO cells, BLA complementation; CCF4 ratio; inhibition, % at 4.98 µM; hit rate 0.38% among 360,000; in the data active = inhibition above about 21%
TLR9-MyD88 cf – TLR9-MyD88 association inhibitors, retest, confirmation, cell-based, CHO, BLA complementation, fluorescence, triplicate | CCF4 FRET ratio | hit rate 51% among 680 | AID 540250, 2011 | shares compounds with TLR9-MyD88 inh | inhibition, % at 4.98 µM;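 active = mean inhibition across three repeats above about 21% taken from the earlier screen, limit read from the data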;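 also: blue over green emission ratio reports constitutive TLR9 MyD88 association via BLA complementation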
BLA counter-1 – beta-lactamase reporter inhibitors in CHO cells, artefact control for TLR9-MyD88 binding inhibitor project, cell-based, fluorescence | inhibition, % at 4.98 µM | shares compounds with TLR9-MyD88 inh | CHO-BLA cells, CCF4 FRET ratio, BLA reporter | hit rate 7% among 680;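 active = mean inhibition above a 50% cutoff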;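 also: counterscreen of TLR9-MyD88 hits on CMV-driven BLA in CHO-K1 cells; higher means less blue over green ratio so more BLA blockade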
TLR9 CHO cytotox – CHO cell viability loss – luminescence, single concentration, cytotoxicity control for TLR9-MyD88 binding inhibitor project; shares compounds with TLR9-MyD88 inh; TLR9-MyD88 CHO cells cytotoxicity; inhibition, % at 4.98 µM; hit rate 39% among 680; in the data active = inhibition above about 11%
NOD2 RIPK2 conf – NOD2-RIPK2 binding disruptors, retest, confirmation, fluorescence, CHO cells, BLA complementation, triplicate. inhibition, % at 4.98 µM. hit rate 70% among 1,200. shares compounds with NOD2 RIPK2 PPI. CCF4 FRET;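 active = mean inhibition across replicates above a set limit taken from the earlier primary screen, cut at about 21% in these data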
BLA counter-2 – NOD2-RIPK2 counterscreen BLA reporter activity | shares compounds with NOD2 RIPK2 PPI | CHO BLA reporter, CCF4 FRET ratio | inhibition, % at 4.98 µM | hit rate 57% among 1,200 | AID 624371;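 active = mean inhibition above the low-control mean inhibition plus three low-control SD, cut at about 11% in these data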
Hits are given with their value; – = inactive; ? = inconclusive; · = not tested or not shown.

SMILES	A1 inh	B2AR ag	NTR1 agonist	TLR4 MyD88 comp	TLR9-MyD88 inh	NOD2 RIPK2 PPI	TLR9-MyD88 cf	BLA counter-1	TLR9 CHO cytotox	NOD2 RIPK2 conf	BLA counter-2
COc1cc2oc3cc(C#Cc4ccc(N)cc4)ccc3c(=O)c2cc1OC	–	–	–	·	38.2	26.1	39.8	–	–	53.9	58.0
Cn1c(-c2cc3ccc(OC(=O)C(C)(C)C)cc3oc2=O)nc2ccccc21	–	–	–	–	–	–	·	·	·	·	·
CCOC(=O)c1cccc(NS(=O)(=O)c2c(C)[nH]c(=O)[nH]c2=O)c1	–	–	–	–	–	–	·	·	·	·	·
O=C(COC(=O)c1ccc[nH]c1=O)NCCc1ccc(F)cc1	–	–	–	–	–	–	·	·	·	·	·
CCCNC(=O)c1nnsc1S(=O)c1ccc(Cl)cc1 (stereo not given)	·	50.3	–	–	48.2	80.3	48.7	–	100.4	85.1	24.8
CCN(CC)c1ccc(/C=C2/SC(=O)N(C(C)C)C2=O)o1	·	–	·	–	30.6	64.7	–	–	61.1	27.4	14.9
CC(=NNc1nc2ccccc2o1)c1ncccn1	·	–	·	·	26.1	26.6	–	–	98.8	33.8	30.2
Cc1ccccc1C(=O)Nc1c2c(nn1C(C)(C)C)CS(=O)(=O)C2	–	–	–	·	–	–	·	·	·	·	·
CNC(=O)c1nnsc1S(=O)c1ccc(Cl)cc1 (stereo not given)	·	–	–	–	45.9	56.9	50.7	–	97.2	53.8	27.6
Clc1ccc2nc(N3CCNCC3)nc(-c3ccccc3)c2c1	–	–	–	–	23.8	36.9	–	–	–	38.0	52.2
C/C=C(/C)C(=O)OC1CC(C)(C)C[C@H]2C3=CC[C@@H]4[C@@]5(C)CCC(O[C@@H]6O[C@@H](C(=O)O)[C@@H](O)C(O[C@@H]7OC[C@H](O)[C@@H](O)[C@@H]7O[C@@H]7OC(CO)C(O)[C@@H](O)[C@@H]7O)C6O[C@@H]6OC(CO)C(O)C(O)C6O)[C@@](C)(CO)[C@@H]5CC[C@]4(C)[C@]3(C)CC(O)[C@@]12CO (stereo not given in full)	–	–	–	·	–	–	·	·	·	·	·
CCCC(=O)OCCNc1cc(SCCC(=O)OC)c2nonc2c1[N+](=O)[O-]	–	–	–	–	–	–	·	·	·	·	·
CCc1ccc(NC(=O)c2nc(S(=O)(=O)Cc3ccccc3)ncc2Cl)cc1	11.0	52.2	–	·	46.9	96.3	50.5	–	97.6	93.6	39.9
Cc1ccc(NC(=S)N(CCCN2CCN(C)CC2)Cc2cccs2)cc1	–	–	–	–	–	–	·	·	·	·	·
Cc1ccc(NC(=O)CNCc2ccccc2)cc1Br	–	–	–	–	–	–	·	·	·	·	·
COc1ccc2[nH]c(=O)cc(C(=O)O)c2c1	–	–	–	–	–	–	·	·	·	·	·
COc1cc(/C=C/c2ccc3c(Br)cc(Br)c(O)c3n2)ccc1O	–	–	·	·	25.6	34.3	27.7	–	49.0	44.6	55.0
CC(=NNc1nc2ccccc2o1)c1cc2ccccc2cn1	·	–	·	·	60.0	42.7	67.1	66.2	73.5	90.2	91.2
O=C(/C=C/c1cccc(Cl)c1)c1ccc([N+](=O)[O-])o1	–	65.8	–	·	25.8	52.1	21.4	–	95.6	87.8	19.4
COc1ccccc1N(C(C)=O)C1=C(Cl)C(=O)c2ccccc2C1=O	·	·	·	·	65.2	89.6	86.2	–	102.0	95.8	50.8
CCOC(=O)c1c(C)nc2sc(C(N)=O)c(N)c2c1-c1ccccc1	–	–	–	–	–	–	·	·	·	·	·
Cc1ccc(C)c(C(=O)NCCN(C)C)c1	–	–	–	–	–	–	·	·	·	·	·
COc1ccc(C(=O)NCCN2CCCC2)cc1	–	–	–	·	–	–	·	·	·	·	·
Cc1ccc(NC(=O)c2nc(S(=O)(=O)Cc3ccccc3C)ncc2Cl)cc1C	–	–	–	·	40.7	97.0	35.0	–	82.7	85.6	33.4
CC(C)CCN1C(=O)c2cccc3c(N)ccc(c23)C1=O	–	–	–	·	54.9	70.4	33.2	–	–	63.6	70.4
SMILES	A1 inh	B2AR ag	NTR1 agonist	TLR4 MyD88 comp	TLR9-MyD88 inh	NOD2 RIPK2 PPI	TLR9-MyD88 cf	BLA counter-1	TLR9 CHO cytotox	NOD2 RIPK2 conf	BLA counter-2
O=C(Nc1ccc(Cl)cc1)OCCn1nnnc1C(c1ccccc1Cl)N1CCOCC1 (stereo not given)	–	–	–	–	–	–	·	·	·	·	·
O=C1Nc2ccc(Br)cc2C12NNc1ccccc1O2 (stereo not given)	–	–	–	–	32.8	35.8	26.0	–	–	34.7	47.4
CCCSC1=C(C#N)C(c2ccccc2OCC)CC(=O)N1 (stereo not given)	?	–	–	–	–	–	·	·	·	·	·
CCn1c(Cl)c(C=O)s/c1=N\S(=O)(=O)c1ccccc1	56.2	114.6	–	·	48.3	93.5	52.5	–	96.2	97.9	38.3
Cc1cccc(N2C(=O)c3cccc4c(N)ccc(c34)C2=O)c1	–	–	–	·	31.6	34.9	–	–	–	36.5	44.0
CN(Cc1ccccc1)C(=O)CSc1nc2ccccc2c(=O)n1Cc1ccco1	–	–	–	–	–	–	·	·	·	·	·
COc1ccc(CCn2c(C)ccc2C)cc1OC	–	·	–	–	·	·	·	·	·	·	·
CCN1C(=O)CS/C1=N\S(=O)(=O)c1ccc(Cl)cc1	–	–	–	–	–	–	·	·	·	·	·
COc1ccccc1Cc1c(-c2ccc(F)cc2)nc2ccc(Cl)cn12	·	·	·	·	·	–	·	·	·	·	·
CCOc1ccccc1NC(=O)c1nc(S(=O)(=O)Cc2ccccc2)ncc1Cl	·	–	–	·	–	–	·	·	·	·	·
CC(=O)Oc1ccc2cc(-c3nc4ccccc4n3C)c(=O)oc2c1	–	–	–	–	22.1	39.0	–	–	–	38.0	59.3
Cc1ccc(C)c(-n2sc3ccc(F)cc3c2=O)c1	–	–	–	·	31.2	26.0	–	–	42.6	33.0	15.3
Nc1ccc(C#Cc2ccc3c(=O)c4ccccc4oc3c2)cc1	–	–	–	·	73.5	67.1	63.9	69.7	–	77.6	83.6
